Assay outcomes from PubChem BioAssay.
RE007 growth inh: qHTS Assay for Inhibitors of the HIV-1 protein Vpr; Potency, µM (titrated, usually from 92.2 µM), for inactives: top-dose activity change, negative = less growth, most hits filed as inhibitors; 0.21% of 360,000 active; S. pombe RE007 Vpr strain, BacTiter-Glo ATP luminescence, 24 h; active means well fitted falling curve with a large enough effect; inconclusive means small, poorly fitted or top-dose-only effect; inactive means no such curve, though single readings can be large or run the other way; further: nearly all actives have a fitted effect of over 50% in size
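Fission yeast RE007 carrying one integrated HIV-1 vpr copy, seeded at OD 0.01 in PMG+AL medium with 23 nL pinned compound. Grown 24 h at 30 degrees; viability read by BacTiter-Glo luminescence after 5 min.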
Sm TGR inh: qHTS Assay for the Inhibitors of Schistosoma Mansoni Peroxiredoxins; Schistosoma mansoni thioredoxin glutathione reductase (TGR), Q962Y6; purified TGR, DTNB reduction, TNB absorbance 405 nm; Potency, µM (doses to about 114 µM), for inactives: at the top dose activity change, negative = inhibition, actives largely listed as inhibitors; 3% of 360,000 active; AID 485364, 2010; further: nearly all actives have a fitted effect of over 60% in size
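Kinetic colorimetric format: TGR-catalysed, NADPH-driven DTNB reduction monitored via TNB absorbance. Enzyme dispensed at 20 nM; compound exposure 15 min at room temperature before reaction start.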
FMDV antiviral: High Throughput Screening for Foot and Mouth Disease Virus Antivirals; FMDV antiviral cell-based qHTS; Potency, µM (series often up to 57.9 µM), inactives show at the highest dose activity change, negative = inhibition, hits mostly inhibitors; 1.2% of 410,000 active; calls by dose curve; tested in HEK293T cells; further: read-out not given here; nearly all actives have a fitted effect of over 45% in size
HCV inhibitor: qHTS Assay for Inhibitors of Hepatitis C Virus (HCV). AID 651820, 2012. Potency, µM (highest dose often 41.8 µM), for inactives: at the highest dose activity change, negative = inhibition, usual class: inhibitors. Huh7.5.1 HCVcc-Cre infection, luciferase reporter, 44 h. 3.4% of 340,000 active
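Infectious HCVcc-Cre (~0.5 moi) was added to cells just after compound, with cells seeded 4 h earlier at 1,000 per well. Luciferase activity after 44 h culture reported infection; substrate was incubated 15 min at room temperature before reading.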
MARV entry inh: qHTS for inhibitors of binding or entry into cells for Marburg Virus; AID 540276, 2011; Potency, µM (highest dose often 37.8 µM), without a hit: top-dose activity change, negative = inhibition, usual class: inhibitors; Marburg virus pseudotyped entry inhibition, cell reporter; 1.8% of 300,000 active; calls by dose curve; tested in HEK293 cells
Lassa entry inh: qHTS for Inhibitors of binding or entry into cells for Lassa Virus. Potency, µM (series often up to 37.9 µM), inactives show at the top dose activity change, negative = inhibition, most hits filed as inhibitors. 1.2% of 300,000 active. Lassa virus pseudotype entry inhibition, cell reporter. AID 540256, 2011; calls by dose curve; tested in HEK293 cells; further: nearly all actives have a fitted effect of over 50% in size
Active calls of the source: *; u = inconclusive; x = no result shown; [ ] = another dose, or the depositor's remark. This is a sample that favours compounds with a hit; in the whole collection about 7.2% have one here. Unless noted, the call rests on the fitted dose curve; in most records, active means well fitted curve in the direction sought with a large enough effect; inconclusive means small, poorly fitted or top-dose-only effect, or another doubt; inactive means no such curve, though single readings can be large; an effect the other way counts as inactive or inconclusive. On the % scale 0 is the no-effect control and ±100 the full control effect; potency means the concentration at half of the fitted maximal effect.

SMILES	RE007 growth inh	Sm TGR inh	FMDV antiviral	HCV inhibitor	MARV entry inh	Lassa entry inh
O=C(CCl)N(c1ccccc1)c1ccccc1	25%	1.3µM*	14µM*	8.9µM*	u	u
CNC(=S)N(C)/N=C1/C(=O)N(Cc2c(Cl)cccc2Cl)c2ccccc21	22%	-2%	-28%	13µM*	u	u
COc1ccc(/C=C2\SC(=Nc3ccccc3)NC2=O)cc1	x	0%	x	x	x	x
COC(=O)C1=C(c2cc3ccccc3s2)C[C@@H]2CC[C@H]1N2C(=O)NCc1ccc(C(F)(F)F)cc1	8%	x	-30%	11µM*	x	x
COc1cccc2cc(C(=O)C3=C(O)C(=O)N(CCN4CCOCC4)C3c3ccc(C)o3)oc12 (stereo unspecified)	-6%	28µM*	12%	4%	-20%[46.1 µM]	20%[46.1 µM]
Cc1cccc(N2CCN(C(=O)C3CCCN(S(=O)(=O)c4ccc5c(c4)oc(=O)n5C)C3)CC2)c1C (stereo unspecified)	x	-7%	11µM*	x	u	u
Cc1cc(C)c(NC(=O)CSc2nnc(-c3ccncc3)n2Cc2ccco2)c(Cl)c1	7%	22µM*	1%	u	8%	4%
Cc1ccccc1CCNC(=O)c1ccc2c(c1)c(C)c(C)n2Cc1ccccc1	x	0%	0%	x	x	-11%[46.1 µM]
CN(C(=O)CNC(=O)OCc1ccccc1)c1ccc(Br)cc1C(=O)c1ccccc1Cl	u	-2%	u	u	5.8µM*	u
CCCCNc1nc2sc3c(c2c(=O)n1-c1cccc(Cl)c1)CCN(C)C3	-11%	15%	1%	4µM*	u	-13%
Cc1ccc(-n2c(SCc3nc(-c4ccc(Cl)cc4)no3)nnc2-c2ccncc2)cc1	x	-2%	u	x	u	-18%[46.1 µM]
O=C(NCC1Cc2cc(F)cc(-c3cccnc3)c2O1)c1cnn(-c2ccccc2)c1 (stereo unspecified)	x	x	-2%	x	x	x
CC(=O)c1cccc(NC(=O)c2noc3c2CSc2ccccc2-3)c1	x	11µM*	42%	x	1%[46.1 µM]	30%[46.1 µM]
CC(C)Oc1ccc(CNC(=O)C2CCCN(S(=O)(=O)c3ccc4c(ccn4C)c3)C2)cc1 (stereo unspecified)	x	1%	0%	x	x	u
CCC(CC)C1C(C#N)=C(N)Oc2n[nH]c(C)c21 (stereo unspecified)	9%	-3%	35µM*	6%	u	-19%
O=C(NCc1ccccc1Br)c1ccc2c(c1)nc1n2CCOC1	x	0%	22%	x	x	-16%[46.1 µM]
CCOc1ccc2nc(N[C@@](NC(=O)CC)(C(=O)OC)C(F)(F)F)sc2c1	x	x	x	x	2%	x
CCc1nccc2c1[nH]c1ccccc12	-26%	3%	-26%	11µM*	x	x
CC(Cc1cccc(C(F)(F)F)c1)NCCCc1ccccc1 (stereo unspecified)	x	x	20µM*	x	x	x
COC(=O)c1cc(CNC(=O)c2cccc(N(C)C)c2)cc(NC(=O)c2ccccc2Cl)c1	x	x	-3%	x	x	x
Cc1ccc(CNC(=O)c2ccc(-n3c(C)cc4c3CCCC4)cc2)cc1	x	u	-3%	x	x	u
COc1ccc(-c2cc(C(F)F)nc(-n3nc(C)cc3C)n2)cc1	-20%	1%	-30%	u	-2%	-7%
CC(=O)Nc1ccc(NCc2cccs2)cc1	7%	17%	17%	17%	19%[46.1 µM]	8%[46.1 µM]
O=S(=O)(NC1CCCCCCC1)OCC(Cl)(Cl)Cl	-8%	-24%	15%	10%	x	x
Cc1nc(N2CCN(Cc3ccccc3)CC2)nc2c1C(=O)CC(C)C2 (stereo unspecified)	7%	-13%	u	-22%	-25%	u
SMILES	RE007 growth inh	Sm TGR inh	FMDV antiviral	HCV inhibitor	MARV entry inh	Lassa entry inh
COc1ccc2ccccc2c1/C=N/NC(=O)c1ccccc1F	-12%	3%	-9%	u	18%	-3%
O=C(CSc1nnc(NC(=O)c2ccc3c(c2)OCO3)s1)NCc1ccco1	-10%	7%	-33%	18%	7.1µM*	u
COc1cc(NC(=O)C2(C)CCN2C(C)C)cc(OC)c1OC (stereo unspecified)	26%	x	-10%	x	x	x
O=S(=O)(NC1CC(NS(=O)(=O)OCC(Cl)(Cl)Cl)C2CCCCC12)OCC(Cl)(Cl)Cl (stereo unspecified)	-6%	79µM*	u	-8%	x	x
CCOc1cccc(/C(O)=C2/C(=O)C(=O)N(Cc3ccco3)C2c2ccncc2)c1 (stereo unspecified)	7%	u	18%	2%	12%	11%
Cc1[nH]c2ccccc2c1SCc1nnc(SCc2ccccc2)n1C	18%	u	-25%	-1%	u	-24%
CC(OCC(O)CN(C)Cc1nc2ccccc2c(=O)[nH]1)c1ccc(Cl)cc1 (stereo unspecified)	-5%	10%	-28%	10µM*	x	x
CCOc1ccccc1NC(=O)NCc1ccc2c(c1)CCN2C(=O)c1ccccc1	x	-12%	0%	x	x	u
CC(c1ccncn1)N(C)Cc1nc(-c2ccc(C(F)(F)F)cc2)no1 (stereo unspecified)	-17%	8%	-25%	-25%	x	x
COC(=O)c1ccc(Cl)cc1NC(=O)N1CC(C)Oc2ccccc21 (stereo unspecified)	x	1%	0%	x	x	1%[46.1 µM]
CCOc1ccc(C2C(C(=O)Nc3ccccc3)=C(C)Nc3nc(-c4ccccc4)nn32)cc1OC (stereo unspecified)	x	-9%	11%	x	-5%[46.1 µM]	-19%[46.1 µM]
CCCNS(=O)(=O)c1ccc(OCC(=O)N2CCN(c3ccccc3)CC2)cc1	-15%	6%	14%	-3%	-11%[46.1 µM]	0%
Cc1ccccc1NC(=O)c1ccc(F)c(S(=O)(=O)N2CCN(c3ccccn3)CC2)c1	3%	-3%	22µM*	u	-6%	u
C[n+]1cc2c3c(ccc2c2ccc4cc5c(cc4c21)OCO5)OCO3	x	x	25µM*	x	0.89µM*	x
CC1CCN(S(=O)(=O)c2c[nH]c(=O)[nH]c2=O)CC1	2%	3%	3%	10µM*	-5%[46.1 µM]	9%
CC(C)n1c(=NC(=O)c2ccco2)c(C#N)cc2c(=O)n3ccccc3cc21	-4%	45µM*	-7%	-21%	-6%	3%
C/C(CCN1CCCc2nc(C)c(C)cc21)=N\O[C@H](C)CN1CCCc2nc(C)c(C)cc21	x	x	x	x	-41%[14.2 µM]	x
O=C1CC(N2CCN(c3ccccc3Cl)CC2)C(=O)N1c1ccccc1 (stereo unspecified)	u	45µM*	-13%	26%	2%	u
COC(=O)C1=C(c2ccc(-c3ccccc3)c(F)c2)C[C@@H]2CC[C@H]1N2C(=O)NCCOc1ccccc1Cl	12%	0%	u	14µM*	x	x
COc1ccc(CN2CCN(Cc3ccccc3C(F)(F)F)CC2)c(OC)c1	-13%	0%	-18%	-17%	11µM*	u
CC(=O)Nc1nc2n(n1)C(c1ccc(F)cc1)C=C(c1ccc(Cl)cc1)N2 (stereo unspecified)	x	5%	-19%	x	u	29%[46.1 µM]
